DENV2 CPE rescue = DENV2-induced cell death inhibition. 350,000 compounds, 1.7% hits. DENV2-infected cells, cytopathic effect rescue, plate reader. AID 651640. CPE inhibition, % at 9.99 µM; in the data active = CPE inhibition above about 20%, passing the limit was not always enough; tested in BHK-21 cells;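 note: 0% = median of neutral control wells and 100% = median of positive control wells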
RAD54 inh = blocks human RAD54 Holliday junction branch migration. FAM/BHQ fluorescence. AID 602329. inhibition, % at 10.4 µM. Q92698. 360,000 compounds, 0.14% hits;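 active = mean normalized replicate activity at least 40 and at least half of replicates scoring 40 or more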;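 note: 0% = median of neutral control wells and 100% = median of positive control wells; inhibitors cause a drop in the FAM fluorescence signal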
Target sequence (Q92698 whole entry, looked up): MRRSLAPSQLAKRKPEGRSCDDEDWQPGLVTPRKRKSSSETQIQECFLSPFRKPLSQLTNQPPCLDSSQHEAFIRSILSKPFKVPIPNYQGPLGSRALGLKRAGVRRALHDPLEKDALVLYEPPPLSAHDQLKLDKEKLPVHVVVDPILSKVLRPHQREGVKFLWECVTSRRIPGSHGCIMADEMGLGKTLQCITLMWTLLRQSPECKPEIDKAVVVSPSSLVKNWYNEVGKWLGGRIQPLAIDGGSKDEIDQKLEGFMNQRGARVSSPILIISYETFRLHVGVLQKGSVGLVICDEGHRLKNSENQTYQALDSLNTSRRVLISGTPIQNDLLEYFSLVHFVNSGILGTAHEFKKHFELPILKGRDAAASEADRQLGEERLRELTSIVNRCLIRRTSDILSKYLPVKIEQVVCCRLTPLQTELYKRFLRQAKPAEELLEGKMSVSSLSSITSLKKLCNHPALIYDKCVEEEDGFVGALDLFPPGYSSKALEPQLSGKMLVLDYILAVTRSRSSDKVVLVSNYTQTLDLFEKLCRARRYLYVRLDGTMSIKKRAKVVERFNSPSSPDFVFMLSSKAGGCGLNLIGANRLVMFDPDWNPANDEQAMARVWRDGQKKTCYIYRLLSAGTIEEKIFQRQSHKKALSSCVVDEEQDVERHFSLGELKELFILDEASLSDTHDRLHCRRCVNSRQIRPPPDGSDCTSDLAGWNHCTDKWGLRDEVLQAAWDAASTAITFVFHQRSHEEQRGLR
GSIS activator = primary screen for activators of insulin secretion dependent on glucose, INS-1E cells, GLuc reporter luminescence. INS-1E GLuc reporter insulin secretion, 2-3 h. activation, % at 16.6 µM. 370,000 compounds, 0.61% hits. AID 743287;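 active = lowest replicate activation of at least 40%, so every replicate reaches that level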;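 note: 0% = median of neutral control wells and 100% = median of IBMX positive control wells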
RAD52 anneal inh = inhibitors of human RAD52 DNA annealing; P43351; 360,000 compounds, 0.46% hits; recombinant RAD52 DNA annealing, FRET fluorescence; inhibition, % at 18.7 µM;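 active = every replicate showing at least 50% inhibition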
dFosB act = activators of mouse delta FosB homodimer | P13346 | purified delta FosB, TAMRA-CDK5 oligo fluorescence polarization; percent of positive-control signal above neutral wells | activation, % at 25 µM | 340,000 compounds, 0.99% hits;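 active = mean activation above about 17%, with every replicate also reaching it, limit read from the data, passing the limit was not always enough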
AF4-AF9 inh = inhibitors of human MLL-AF4/AF9 interaction; P42568; AlphaScreen, biotin-AF4 peptide binding to FLAG-AF9; inhibition, % at 10 µM; 350,000 compounds, 0.47% hits; AID 651704;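 active = every replicate reaching a set inhibition limit, whatever the replicate mean, cut at about 25% in these data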;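 note: 0% = plate neutral control median and 100% = total signal loss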
Starred values were filed as active, the others as inactive; ? = inconclusive; . = no result shown; ! = repeats disagree. A selection: hits, their analogues and other compounds. The true share with any hit is near 3.1%.

SMILES	DENV2 CPE rescue	RAD54 inh	GSIS activator	RAD52 anneal inh	dFosB act	AF4-AF9 inh
CCOC(=O)c1[nH]c(C)c(C(=O)OCC(=O)N2CCc3ccccc32)c1C	-11.0	0.2	1.8	-16.8	2.9	-1.4
CCOc1ccc(CCNC(=O)COC(=O)/C=C/c2ccccc2OC)cc1OCC	15.4	.	46.9*	-2.0	-8.4	0.8
O=C(NCC(c1ccco1)N1CCN(c2ccccc2)CC1)C1CCCCC1 (stereo not drawn)	72.0*	3.1	-15.7	-7.7	.	0.2
C[C@H](CO)N1C[C@H](C)[C@H](CN(C)S(C)(=O)=O)Oc2ccc(NC(=O)CCC(F)(F)F)cc2CC1=O	14.4	-1.4	7.2	8.8	.	-1.2
C[C@H]1CN([C@@H](C)CO)C(=O)Cc2cc(NC(=O)Nc3ccc4c(c3)OCO4)ccc2O[C@H]1CN(C)S(=O)(=O)c1cn(C)cn1	.	4.5	7.7	.	.	.
COc1ccc(NC(=O)Nc2cccc3c2O[C@H](CN(C)C(=O)Nc2ccc(OC)cc2)[C@@H](C)CN([C@@H](C)CO)C3=O)cc1	144.1*	2.0	1.5	10.6	.	-2.6
C[C@@H]1CN([C@@H](C)CO)C(=O)Cc2cc(NC(=O)c3ccncc3)ccc2O[C@@H]1CN(C)Cc1ccc(C(=O)O)cc1	7.7	-6.0	37.1	-10.2	.	-4.0
O=C(c1cccc(-c2cccc3nccn23)c1)N1CCOCC1	33.1*	1.0	-9.0	-10.3	.	1.5
C[C@H]1CN([C@@H](C)CO)C(=O)c2cc(NC(=O)c3ccncc3)ccc2O[C@@H]1CN(C)Cc1ccc(C(=O)O)cc1	5.2	-1.1	21.8	9.7	.	-1.6
Cc1c(Cl)cccc1NC(=O)C1CC(=O)N(C2CCCC2)C1 (stereo not drawn)	-5.3	-5.6	35.4	-10.0	-8.6	-3.3
CCC(=O)N1CC2(C1)CN(C(=O)Nc1ccccc1F)[C@@H](CO)c1c2c2ccc(OC)cc2n1C	9.3	.	-26.7	10.4	.	-1.4
CCSc1nnc(NC(=O)Cn2cnc3ccccc3c2=O)s1	-5.5	1.0	20.1	-13.7	1.7	-1.8
Cc1cc(N2CCOCC2)ccc1/C=C1\SC(=O)N(C(C)C)C1=O	.	-4.2	.	.	-14.3	.
CN1/C(=C\C(=O)COC(=O)CNC(=O)c2ccccc2F)C(C)(C)c2ccccc21	11.4	.	-15.1	-27.6	9.3	-0.7
COC(=O)C[C@@H]1C=C[C@@H](NS(=O)(=O)c2ccccc2F)[C@@H](CO)O1	-4.4	-9.9	23.3	-1.1	.	-0.4
CC1CCCCN1CCNC(=O)Cn1nc(-c2ccccc2)ccc1=O (stereo not drawn)	.	10.0	22.9	-12.9	-3.1	8.0
C[C@H]1CN([C@@H](C)CO)C(=O)c2cc(NC(=O)CCC(F)(F)F)ccc2O[C@H]1CN(C)C(=O)Nc1cccc2ccccc12	26.1*	10.7	7.0	8.2	.	1.5
C[C@H](O)C#Cc1ccc2c(c1)O[C@H](CN(C)C(=O)C1CC1)[C@@H](C)CN([C@@H](C)CO)S2(=O)=O	56.6*	-3.0	2.8	1.8	.	-2.6
COc1ccc(CN2CC3(CCN(Cc4ccccn4)CC3)c3c(n(C)c4cc(OC)ccc34)[C@H]2CO)cc1	.	.	-19.7	.	.	.
C/C(=N\NC(=O)c1c[nH]c2ccccc12)c1ccc(C)o1	.	58.5*	.	.	-3.2	.
COc1ccc(C2=Nn3c(nnc3-c3ccncc3)SC2)cc1OC	.	2.3	84.5*	.	88.3*	.
Cc1ccc(Sc2ccc(CN3CCCC3)cc2[N+](=O)[O-])cc1	-6.1	5.9	2.9	13.3	-5.1	31.0*
COc1ccccc1C#Cc1ccc2c(c1)[C@H]1[C@H](CCN1C(=O)c1ccc(F)cc1)[C@H](CO)N2	?	7.6	-2.1	-15.3	.	-2.4
CCCNC(=O)N[C@@H]1CC[C@H](CCn2cc(C3CCCC3)nn2)O[C@H]1CO	5.8	-3.4	23.7	-19.4	.	-2.1
CCc1onc(C)c1C(=O)Nc1ccc(N2CCOCC2)cc1	-3.6	5.9	41.5*	1.6	1.6	0.8
SMILES	DENV2 CPE rescue	RAD54 inh	GSIS activator	RAD52 anneal inh	dFosB act	AF4-AF9 inh
CCCC(=O)N1CC2(C1)CN(C(=O)C1CCCCC1)[C@@H](CO)c1[nH]c3cc(OC)ccc3c12	21.6*	.	11.3	7.3	.	1.4
Cc1noc(C)c1NC(=O)Nc1ccc2c(c1)CC(=O)N([C@H](C)CO)C[C@H](C)[C@H](CN(C)C(=O)Nc1cccc3ccccc13)O2	63.3*	-1.3	3.7	-15.1	.	4.0
C=C1C(=O)[C@]23C[C@H]1CCC2[C@@]1(C)C(C[C@@H]3O)[C@](C)(C(=O)OC)CC[C@@H]1O (stereo partly drawn)	0.2	-0.6	86.8*	-12.5	.	-0.2
CCOc1ccc(NS(=O)(=O)c2cc(C(=O)N3CCC3)ccc2Cl)cc1	46.8*	-12.2	9.6	-11.8	-0.9	-1.6
COc1ccc(NC(=O)N(C)C[C@H]2Oc3c(NC(=O)CCCCCC(=O)Nc4ccccc4N)cccc3C(=O)N([C@@H](C)CO)C[C@H]2C)cc1	33.6*	.	-1.7	22.7	.	0.7
C[C@H](NC(=O)[C@H]1[C@H](CO)[C@H]2Cn3c(ccc(-c4ccncc4)c3=O)[C@@H]1N2C)c1ccccc1	4.0	-4.3	5.2	-5.5	.	-1.5
O=C(C[C@H]1C=C[C@H](NS(=O)(=O)c2ccccc2)[C@@H](CO)O1)NCc1ccncn1	5.5	1.6	5.0	-2.9	.	-2.2
COc1cccc(NC(=O)Nc2ccc3c(c2)OC[C@H](C)NC[C@@H](C)[C@@H](OC)CN(C)C3=O)c1	5.4	-6.1	-2.2	73.6*	.	13.2
CN1C(=O)c2cc(NC(=O)c3cccc(F)c3)ccc2OC[C@H]2O[C@H](CC(=O)N3CCc4ccccc4C3)CC[C@@H]21	78.0*	-4.5	-13.1	10.5	.	0.9
O=C(COC(=O)Cc1cccc(F)c1)NCCc1ccccc1	-6.5	-1.1	.	-15.0	-2.9	-1.3
COc1ccc2c3c([nH]c2c1)[C@@H](CO)N(Cc1cccc(Cl)c1)CC31CCN(C(C)=O)CC1	30.1*	.	-11.1	.	.	-1.7
Cc1ncc(CSc2nccc(=O)[nH]2)c(CO)c1O	-4.8	-0.7	80.8*	-4.0	3.1	-1.5
C[C@@H]1CN([C@@H](C)CO)C(=O)c2cc(NC(=O)CCCN(C)C)ccc2O[C@H]1CN(C)S(=O)(=O)c1cn(C)cn1	4.4	-3.4	12.9	3.8	.	-1.1
CCCC(=O)Nc1ccc2c(c1)OC[C@@H](C)N(CCC(F)(F)F)C[C@H](C)[C@H](OC)CN(C)C2=O	7.2	0.1	4.3	8.3	.	-0.7
CN1c2ccc(C3=CCCCC3)cc2[C@H]2[C@H](CCN2C(=O)C2CCCCC2)[C@H]1CO	11.9	.	14.7	18.8	.	26.5*
NC(c1csc(Nc2cc(NCc3ccco3)ncn2)n1)c1ccccc1Cl (stereo not drawn)	69.5*	-4.5	0.8	-42.8	.	1.3

Screening data as filed in PubChem BioAssay.
